# According to PubChem BioAssay (NCATS):
# Records with an inconclusive call do not appear. Calls of active or inactive are those of the source. Calls follow the shape of the dose curve; as a rule, active = well fitted inhibition curve with a large enough effect; inconclusive = small, poorly fitted or top-dose-only effect; inactive = flat fitted curve, though single readings scatter.
# System: Zika virus NS2B-NS3 protease
# Assay: Primary screen GU AMC qHTS for Zika virus inhibitors (AID 1347154);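 also: 0% = no-inhibitor control and -100% = no-enzyme control; nearly all actives have a fitted effect of over 70% in size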
# Conditions: Zika NS2B-NS3 unlinked protease, AMC fluorogenic substrate; series mostly up to 54.1 µM; activity change, negative = inhibition: at the top concentration
# Procedure, shortened: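 Unlinked Zika NS2B hydrophilic domain–NS3 protease complex at 25 nM in 10 mM Tris-HCl pH 8.0, 0.01% Tween 20, with an AMC peptide substrate. Fluorescence change (340/450 nm) over 15 min at room temperature, normalized to controls, fitted to 4-parameter Hill.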
Compound,"activity change, negative = inhibition",Potency
O=C1OC2(c3ccccc31)c1cc(Br)c(O)c(Br)c1Oc1c2cc(Br)c(O)c1Br,-7.71% (inactive),–
CCCCNC(=O)NS(=O)(=O)c1ccc(N)cc1,-2.75% (inactive),–
O=C1c2cccc3c2[C@H](CCC3)CN1[C@@H]1CN2CCC1CC2,-4.94% (inactive),–
Cc1ccc(-c2ncc(Cl)cc2-c2ccc(S(C)(=O)=O)cc2)cn1,4.38% (inactive),–
CCCc1ncc(C[n+]2ccccc2C)c(N)n1,-2.9% (inactive),–
FC1(F)C(F)(F)C(F)(F)C2(F)C(F)(F)C(F)(F)C(F)(F)C(F)(F)C2(F)C1(F)F (stereo not given),-14.9% (inactive),–
CCN1CCN(C(=O)N[C@@H](C(=O)N[C@@H]2C(=O)N3C(C(=O)O)=C(CSc4nnnn4C)CS[C@H]23)c2ccc(O)cc2)C(=O)C1=O,6.59% (inactive),–
CCc1cc(Cl)c(OC)c(C(=O)NC[C@@H]2CCCN2CC)c1O,–,inactive
Cc1cc(CC(=O)O)c(C)n1-c1ccc(Cl)cc1,-12.2% (inactive),–
Nc1ccc(C(=O)NCC(=O)O)cc1,-5.6% (inactive),–
C#C[C@]1(O)CC[C@H]2[C@@H]3CCC4=Cc5oncc5C[C@]4(C)[C@H]3CC[C@@]21C,-4.24% (inactive),–
Cc1cc(NS(=O)(=O)c2ccc(N)cc2)nc(C)n1,1.04% (inactive),–
Cc1c[nH]c2ccccc12,-3.13% (inactive),–
NCCNC(=O)c1ccc(Cl)cn1,–,inactive
O=c1[nH]c(=O)n([C@H]2C[C@H](O)[C@@H](CO)O2)cc1F,0.413% (inactive),–
CCc1nn(CCCN2CCN(c3cccc(Cl)c3)CC2)c(=O)n1CCOc1ccccc1,–,inactive
COc1cc(C(=O)N2CCCCCCC2)cc(OC)c1OC,2.93% (inactive),–
Cc1cn([C@H]2C[C@H](F)[C@@H](CO)O2)c(=O)[nH]c1=O,-4.64% (inactive),–
C#C[C@]1(O)CC[C@H]2[C@@H]3[C@H](C)CC4=C(CCC(=O)C4)[C@H]3CC[C@@]21C,-8.26% (inactive),–
CC1=C(C(=O)O)N2C(=O)[C@@H](NC(=O)[C@H](N)c3ccccc3)[C@H]2SC1,0.758% (inactive),–

Compound,"activity change, negative = inhibition",Potency
COc1ccc(CN(CCN(C)C)c2ncccn2)cc1,-0.0404% (inactive),–
Cl/C(=C\n1cncn1)c1ccc(Cl)cc1Cl,–,inactive
OCCOCCN1CCN(C2=Nc3ccccc3Sc3ccccc32)CC1,3.31% (inactive),–
CCC1Nc2cc(Cl)c(S(N)(=O)=O)cc2S(=O)(=O)N1 (stereo not given),-3.12% (inactive),–
CC(C)(C)CC(C)(C)c1ccc(O)c(-n2nc3ccccc3n2)c1,-12.4% (inactive),–
CC(=O)NO,0.548% (inactive),–
CCCN(CCc1cccs1)[C@H]1CCc2c(O)cccc2C1,-11.5% (inactive),–
OC1C(O)C(O)C(O)C(O)C1O (stereo not given),3.36% (inactive),–
N#CCC(=O)NN,-4.18% (inactive),–
CC(=O)NC(=O)c1ccccc1O,-15.3% (inactive),–
NS(=O)(=O)c1cc2c(cc1Cl)NC(CC1CCCC1)NS2(=O)=O (stereo not given),1.56% (inactive),–
O=[N+]([O-])c1cccc(S(=O)(=O)NCCNS(=O)(=O)c2cccc([N+](=O)[O-])c2)c1,-2.57% (inactive),–
COc1cc(C(=S)N2CCOCC2)ccc1O,-4.72% (inactive),–
CCOC(=O)Nc1ccc2c(c1)N(C(=O)CCN1CCOCC1)c1ccccc1S2,0.0408% (inactive),–
CCOC(=O)[C@H](CCc1ccccc1)N[C@@H](C)C(=O)N1[C@H](C(=O)O)C[C@@H]2CCC[C@@H]21,0.283% (inactive),–
NC1CCN(c2nc3c(cc2F)c(=O)c(C(=O)O)cn3-c2ccc(F)cc2F)C1 (stereo not given),-7.43% (inactive),–
C#C[C@]1(O)CC[C@H]2[C@@H]3CCC4=CC(=O)CC[C@@H]4[C@H]3CC[C@@]21CC,-1.04% (inactive),–
Nc1ccc(S(=O)(=O)NCc2ccccc2)cc1,0.815% (inactive),–
CCCCOC(=O)CC(CC(=O)OCCCC)(OC(C)=O)C(=O)OCCCC,-7.46% (inactive),–
C[N+]1(C)CCC(=C(c2ccccc2)c2ccccc2)CC1,112% (inactive),–
